LmPK inhibitor: LmPK (Leishmania mexicana) enzyme inhibition; AID 1721; Q27686; Potency, µM (top dose mostly 57.5 µM), for the others: at the top dose activity change, negative = inhibition, hits mostly inhibitors; hit rate 0.37% among 290,000; purified LmPK, Kinase-Glo ATP luminescence, 1 h
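ATP generated from ADP (0.1 mM) and PEP (0.5 mM) by 0.1 nM LmPK over 1 h at room temperature (pH 7.2 imidazole buffer) was detected by coupled luciferase luminescence. Values were normalized to uninhibited and no-enzyme wells.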
Giardia FBPA inh: inhibitors of Giardia lamblia fructose-1,6-bisphosphate aldolase. purified Giardia FBPA. hit rate 0.71% among 290,000. Potency, µM (top dose mostly 59.6 µM), without a hit: at the highest dose activity, negative = inhibition, hits mostly inhibitors. AID 2451. A8B2U2; further: nearly all actives have a fitted effect of over 55% in size
Target sequence (A8B2U2 whole entry, looked up): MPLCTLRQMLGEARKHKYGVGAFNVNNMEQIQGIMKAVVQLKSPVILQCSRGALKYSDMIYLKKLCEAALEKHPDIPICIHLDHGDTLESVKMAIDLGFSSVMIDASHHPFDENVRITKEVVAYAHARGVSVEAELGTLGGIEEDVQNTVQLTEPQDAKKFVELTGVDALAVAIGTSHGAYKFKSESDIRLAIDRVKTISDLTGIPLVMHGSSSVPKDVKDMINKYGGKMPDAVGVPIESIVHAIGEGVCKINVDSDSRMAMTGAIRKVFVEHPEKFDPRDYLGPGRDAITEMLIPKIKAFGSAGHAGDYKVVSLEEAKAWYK
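Giardia FBPA (40 nM reagent) was preincubated 10 min at RT with compound (up to 57.5 uM final), then substrate plus GAPDH/TPI/NAD/arsenate coupling system with diaphorase/resazurin was added; resorufin fluorescence (525/598 nm) was read after 20 min.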
AmpC inh no detg: AmpC beta-lactamase inhibition without detergent | hit rate 0.52% among 330,000 | AmpC nitrocefin hydrolysis, absorbance 480 nm, 0.0001% Triton | P00811 | Potency, µM (doses to about 57.1 µM), inactives show at the highest dose activity change, negative = inhibition, usual class: inhibitors | AID 485341;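 further: plate controls were no compound for no effect and no enzyme for full effect; nearly all actives have a fitted effect of over 20% in size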
Target sequence (P00811 whole entry, looked up): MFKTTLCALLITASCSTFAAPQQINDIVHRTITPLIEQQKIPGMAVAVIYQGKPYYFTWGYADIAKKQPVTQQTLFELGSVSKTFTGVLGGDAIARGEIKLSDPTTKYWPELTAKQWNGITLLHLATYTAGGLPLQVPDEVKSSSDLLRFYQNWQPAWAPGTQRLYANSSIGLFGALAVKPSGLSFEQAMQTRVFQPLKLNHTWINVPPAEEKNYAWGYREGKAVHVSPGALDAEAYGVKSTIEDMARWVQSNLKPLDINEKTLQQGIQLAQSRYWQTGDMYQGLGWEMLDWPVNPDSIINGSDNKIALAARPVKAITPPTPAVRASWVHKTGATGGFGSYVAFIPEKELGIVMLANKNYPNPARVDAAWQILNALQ
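20 mM phosphate pH 7.0 + 0.01% (detergent screen) or 0.0001% Triton X-100; 5.3 nM AmpC reagent; cpd preinc 15 min RT; nitrocefin (800 uM stock) to start; A480 q20 s × 4 min; Activity was normalised to no-enzyme and no-compound control wells.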
AmpC inh detg: blocks E. coli AmpC beta-lactamase in detergent assay. P00811. AmpC hydrolysis of nitrocefin, absorbance 480 nm, 0.01% Triton. Potency, µM (titrated, usually from 114 µM), for inactives: at the top dose activity change, negative = inhibition, usual class: inhibitors. hit rate 0.041% among 370,000;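 further: 0% = no-compound wells and -100% = no-enzyme wells; nearly all actives have a fitted effect of over 25% in size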
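20 mM phosphate pH 7.0 + 0.01% (detergent screen) or 0.0001% Triton X-100; 5.3 nM AmpC reagent; cpd preinc 15 min RT; nitrocefin (800 uM stock) to start; A480 q20 s × 4 min; Activity was normalised to no-enzyme and no-compound control wells.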
AMA1 RON2 block: disrupts binding of P. falciparum AMA1 to RON2; hit rate 0.2% among 360,000; AlphaScreen AMA1-biotinylated RON2 peptide binding; Potency, µM (titrated, usually from 58.2 µM), inactives show at the highest dose activity change, negative = inhibition, most hits filed as inhibitors;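 further: 0% = vehicle wells and -100% = peptide control; nearly all actives have a fitted effect of over 45% in size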
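AMA1 (3D7) with his tag at 25 nM final met compounds first, then biotinylated RON2 peptide at 25 nM; detection used donor plus acceptor beads, 10 µg/mL apiece, read by AlphaScreen after 30 min at room temperature.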
Active calls of the source: *; ? = inconclusive; . = no result shown; [ ] = remark or other dose. In the library only some 1.3% were active in any assay of this set; here they are far more common. The call rests on the fitted dose curve; in most records, active means well fitted curve in the direction sought with a large enough effect; inconclusive means small, poorly fitted or top-dose-only effect, or another doubt; inactive means no such curve, though single readings can be large; an effect the other way counts as inactive or inconclusive. Unless noted, on the % scale 0 is the no-effect control and ±100 the full control effect; potency means the concentration at half of the fitted maximal effect.

SMILES	LmPK inhibitor	Giardia FBPA inh	AmpC inh no detg	AmpC inh detg	AMA1 RON2 block
Cc1cccc2sc(N(CCN(C)C)C(=O)C3CCN(S(=O)(=O)c4cccs4)CC3)nc12	.	.	-8%	-12%	-3%
COc1cc2c(cc1OC)n(Cc1ccc([N+](=O)[O-])cc1)c(=O)n1nc(-c3ccccc3)nc21	.	.	.	-5%	.
Cn1cccc1Cc1nnc(SCC(=O)N2CCOCC2)n1-c1ccc(F)cc1	-1%	-11%	2.5µM*	-10%	-2%
CC(=O)NC(c1ccccc1)c1nc(-c2cccnc2)cs1 (configuration not stated)	.	.	.	.	-5%
O=C(Oc1ccccc1)c1cccnc1Oc1ccccc1	0%	2%	-40%	40µM*	16%
c1ccc(CNc2ccc3c(c2)ncn3C2CCCCC2)nc1	-10%	1%	7.1µM*	?	?
Cn1c(SCC(=O)Nc2ccc(F)cc2)nnc1-c1cccnc1	-2%	-14%	32µM*	?	-1%
COC1=C(Nc2ccccc2OC)C(=O)c2ccccc2C1=O	-26%	?	-19%	-9%	?
CN(C)c1ccc(/C=C/C(=O)c2cc(Cl)ccc2O)cc1	-3%	-2%	-27%	0%	14µM*
CCCCC#Cc1ccc(C(=O)NNC(=O)Nc2cc(Cl)cc(Cl)c2)o1	-3%	-5%	14µM*	5%	125%
CCN(CC)S(=O)(=O)c1cc(NC(=O)COC(=O)c2ccc(NC(=O)CC#N)cc2)ccc1C	-1%	0%	7.9µM*	4%	12%
NS(=O)(=O)c1ccc(NC(=O)COc2cccc3ccccc23)cc1	-1%	3%	13µM*	1%	-1%
Cc1cc(C(=O)Nc2ccc(OCc3ccccc3)cc2)c(C)o1	7.9µM*	-2%	-48%	0%	-8%
Cc1ncc(N=Nc2ccccc2Cl)c(-c2ccccc2)n1	1%	0%	2%	-11%	25µM*
CCOc1ccc(-c2c(C(=O)N/N=C/c3ccc(O)cc3)nnn2-c2nonc2N)cc1	3%	0%	-38%	-7%	13%
COc1ccc(/C=C2\SC(=O)N(CC(=O)NNC(=O)c3ccccc3O)C2=O)cc1	3%	4%	11µM*	-5%	12%
CCN(CC)c1ccc(N)cc1	.	.	-6%	-3%	11µM*
COc1cc(OC)c(NS(=O)(=O)c2cc(C(=O)NCCCN3CCOCC3)ccc2C)cc1Cl	.	.	.	.	-4%
CCOC(=O)C1=CCN(S(=O)(=O)c2ccc(Cl)cc2)C1c1ccc(C)cc1 (configuration not stated)	.	.	.	.	12%
CC(c1ccccc1)n1c(Cn2ncc3ccccc3c2=O)n[nH]c1=S (configuration not stated)	-6%	5%	-13%	5%	22%
Cc1ccc(/C(N)=N/OC(=O)c2ccco2)cc1	?	2%	-32%	-4%	0%
Cc1ccc(C)c(Nc2nnc(-c3ccc(C)c(S(=O)(=O)NCC4CCCO4)c3)c3ccccc23)c1 (configuration not stated)	.	.	.	10%	.
Cn1c(C(=O)N2CCCC2)cc2c(=O)n(C)c3ccccc3c21	2%	-11%	-3%	-7%	-2%
NC1=CC(=O)c2cccc3cccc1c23	-2%	20µM*	-28%	?	.
COc1ccc(-c2oc(=O)c3cc(OC)c(OC)cc3c2C#C[C@]2(O)CC[C@H]3[C@@H]4CCc5cc(OC)ccc5[C@H]4CC[C@@]32C)cc1	.	.	-24%	.	-1%
SMILES	LmPK inhibitor	Giardia FBPA inh	AmpC inh no detg	AmpC inh detg	AMA1 RON2 block
O=C(/C(=N/N=C/c1ccc(O)c(O)c1O)c1ccccc1)c1ccccc1	4%	?	20µM*	19%	15%
COc1cc2c(cc1OC)C(COc1ccc3c(C)cc(=O)oc3c1)N(C(=O)c1cccc(OC)c1OC)CC2 (configuration not stated)	.	.	.	5%	.
COc1nnc(-c2ccc(N3CCOCC3)c(NC(=O)C3CCCCC3)c2)c2ccccc12	1%	-3%	2%	2%	-8%
Cc1ccn2c(C(=O)CSc3ccccc3Cl)c(C)nc2c1	3%	0%	0.32µM*	2%	-1%
CCOC(=O)C1(C)CCCN(C(=O)C(c2ccccc2)c2ccccc2)C1 (configuration not stated)	.	.	.	.	2%
Nc1nc(-c2ccccc2)c(N=Nc2ccccc2Cl)s1	-15%	-11%	-34%	?	14µM*
CC1CN(C(=O)c2cc3c(=O)n4ccccc4nc3n2C)CC(C)O1 (configuration not stated)	1%	.	-2%	2%	11µM*
CCn1c2ccccc2c2cc(NC(=O)COc3ccccc3)ccc21	-2%	-1%	25µM*	-7%	-4%
CCCCNc1cc(NC2CCCCC2)c2c3c(onc13)-c1ccccc1C2=O	.	.	.	0%	.
Cc1ccc2c(c1)CC1(CN2C)C(=O)OC2(CCCCC2)OC1=O	14µM*	?	25%	-8%	-8%
Cc1cccc(CN2[C@H](COCc3ccccc3)C=CS2(=O)=O)c1	.	.	.	.	13%
O=[N+]([O-])c1ccc(Sc2nc3ccccc3o2)c([N+](=O)[O-])c1	5%	-18%	-24%	?	27µM*
Nc1c(C(=O)N2CCOCC2)sc2nc3c(cc12)CCC3	16µM*	-4%	-20%	-7%	16%
CCS(=O)(=O)c1ncc(Cl)c(C(=O)N2CCN(c3cccc(Cl)c3)CC2)n1	.	.	.	1%	.
CN1CCCN(C(=O)CC2(CC(=O)O)CCCC2)CC1	6%	-3%	-40%	28µM*	2%
CC(C)CC(CSc1ccc(Br)cc1)N1CCN(C)CCC1=O (configuration not stated)	.	3%	.	.	.
CC(OC(=O)c1ccc(NC(=O)CC#N)cc1)C(=O)Nc1ccc(Oc2ccccc2)cc1 (configuration not stated)	-2%	.	6.3µM*	7%	.
CC(C)C(NS(=O)(=O)c1ccc2c(c1)Cc1cc(S(=O)(=O)NC(C(=O)O)C(C)C)ccc1-2)C(=O)O (configuration not stated)	0%	2%	-17%	-3%	-26%
O=C(NC1CCCC1)c1c[nH]c2ccc(S(=O)(=O)Nc3cccc(C(F)(F)F)c3)cc2c1=O	.	.	.	0%	.
CC1C=CCC2C(=O)N(c3cccc(C(=O)Nc4ccc(Br)cc4)c3)C(=O)C12 (configuration not stated)	0%	2%	-23%	?	-8%
COc1cccc2c(=O)n(CC(=O)NC3CCCC3)ccc12	-1%	-3%	-8%	?	12%
CC1CCc2nn(CC(=O)NCCC3=CCCCC3)cc2C1 (configuration not stated)	2%	1%	0.56µM*	?	5%
O=[N+]([O-])c1ccc(/C=N/NC2=NS(=O)(=O)c3ccccc32)cc1	1%	-8%	-14%	6%	25%
CCC(NC(C)C)C(O)c1ccc(O)c2[nH]c(=O)ccc12 (configuration not stated)	5%	-21%	-19%	1%	87%
CCCc1sc(N/N=C/c2ccccn2)nc1-c1ccc(F)cc1	1%	-17%	17%	1%	-12%
O=[N+]([O-])c1ccc(/C=N/N2CCN(Cc3ccccc3)CC2)cc1	-3%	6%	-12%	-2%	25µM*

Assay outcomes as filed in PubChem.
